# Inconclusive results are not listed. Where a call stands in place of a potency, no number is given. Unmarked numbers belong to inactive results. Active and inactive are the calls of the source. Calls follow the shape of the dose curve; as a rule, active = well fitted activation curve with a large enough effect in the repeat runs; inconclusive = weak or mixed curves; inactive = flat fitted curve, though single readings scatter.
# Experiment: Caspase-3/7 induction in HepG2 cells by small molecules, qHTS assay (AID 1346978); also: nearly all actives have a fitted effect of over 15% in size
# Settings: HepG2 caspase-3/7 activation, Caspase-Glo luminescence, 17 h; series mostly up to 92.4 µM
# Text: National Center for Advancing Translational Sciences [NCATS] NIH Chemical Genomics Center [NCGC] U.S. Environmental Protection Agency [EPA] National Institutes of Environmental Health Sciences [NIEHS] National Toxicology Program [NTP] Assay overview: Apoptosis is a process of programmed cell death and plays a central role in the development of multicellular organisms. It is a highly regulated process and induces cell death by activating caspases, which are the members of cysteine aspartic acid-specific protease (caspase) family. Caspases involved in apoptosis are classified by their mechanism of action as initiator caspases (caspase-2, -8, -9 and -10) and executioner caspases (caspase-3, -6, and -7). Inhibition of apoptosis results in number of cancers, autoimmune diseases, inflammatory diseases and viral infection. To identify small molecule compounds that induce apoptosis, a homogeneous, luminescent Caspase-Glo 3/7 assay was used. Wild type HepG2 cells were used to screen Tox21 libraries for identifying caspase-3/7 activity inducers.
# Assay Protocol Summary: HepG2 cells were dispensed at 2,000 per well in 5uL of culture medium into white solid bottom 1536-well plates (Corning Life Sciences, Corning, NY) using a Multidrop Combi (Thermo Scientific, Waltham, MA) dispenser. The assay plates were incubated at 37 C and 5% CO2 for 5hr, and then 23nL of compounds dissolved in DMSO and positive control were transferred using a Pintool station (Wako, San Diego, CA). The assay plates were incubated at 37C and 5% CO2 for 17hr. For caspase-3/7 activity read, 4uL of Caspase-Glo 3/7 reagent (Promega Corporation, Madison, WI) was added to each well of the assay plates using Flying Reagent Dispenser (FRD, Aurora Discovery, San Diego, CA) and incubated the assay plates at room temperature for 30min. The luminescence signal was quantified using a ViewLux plate reader (Perkin Elmer, Shelton, CT).
# Potency is read from the fitted curve at half-maximal effect.
Compound,Potency,caspase activation
O=[N+]([O-])C(Br)Br,inactive,
N#Cc1c[nH]cc1-c1cccc2c1OC(F)(F)O2,12.2 µM (active),
CN,inactive,
CC1(C)C(C=C(Cl)Cl)C1C(=O)OC(C#N)c1ccc(F)c(Oc2ccccc2)c1 (stereo not given),inactive,
COC(=O)/C=C(\C)OP(=O)(OC)OC,inactive,
CCCN,inactive,
CC1CCCC1,inactive,
CN1[C@@H]2CC[C@H]1CC(O)C2 (stereo not given in full),inactive,
Cc1ccc2cc3c(ccc4ccccc43)c3c2c1CC3,6.13 µM (active),
CCCCN(CCCC)C(=S)S,inactive,
CC(=O)[O-].CC(=O)[O-].CC(=O)[O-].[Sb+3],,1.01% [at 3.27 µM]
c1ccc2nc(N3CCNCC3)ccc2c1,inactive,
CCCCC/C=C\C/C=C\C/C=C\C/C=C\CCCC(=O)NCC(=O)O,inactive,
CC(=O)[O-].CC(=O)[O-].O.O.[Zn+2],inactive,
Cc1ccc(C)c2ccccc12,inactive,
Nc1ccc(Cl)cc1C(=O)c1ccccc1F,inactive,
ClC1=C(Cl)[C@]2(Cl)[C@H]3[C@H]([C@@H]4C=C[C@H]3C4)[C@@]1(Cl)C2(Cl)Cl,inactive,
Nc1nc(N)nc(Cl)n1,inactive,
CCC1(CC)C(=O)N=C(O)NC1=O,inactive,
Cc1c([N+](=O)[O-])c(C)c([N+](=O)[O-])c(C(C)(C)C)c1[N+](=O)[O-],inactive,

Compound,Potency,caspase activation
c1ccc(N=NNc2ccccc2)cc1,inactive,
COP(=O)(OC)O/C(=C\Cl)c1cc(Cl)c(Cl)cc1Cl,inactive,
CCOP(=O)(OCC)Oc1cc(C)nc(C(C)C)n1,inactive,
COc1ccc2c(c1OC)C(=O)O[C@@H]2[C@H]1c2cc3c(cc2CCN1C)OCO3,inactive,
O=c1c2ccccc2c(=O)c2c1cc(Cl)c1[nH]c3c([nH]c12)c(Cl)cc1c(=O)c2ccccc2c(=O)c13,inactive,
COc1c2c(cc3c1OCO3)CCN(C)C2,inactive,
COC(=O)c1ccccc1S(=O)(=O)NC(=O)Nc1nc(C)nc(OC)n1,inactive,
C[C@]12CC[C@H]3[C@@H](CCC4=CC(=O)CC[C@@H]43)[C@@H]1CC[C@@H]2OC(=O)CCc1ccco1,inactive,
CC(=O)[O][Sn]([c]1ccccc1)([c]1ccccc1)[c]1ccccc1,0.306 µM (active),
CCC1COC(Cn2cncn2)(c2ccc(Cl)cc2Cl)O1 (stereo not given),inactive,
CC(=O)C(Cl)C(=O)N(C)C (stereo not given),inactive,
C[C@]12Cc3cn[nH]c3C[C@@H]1CC[C@@H]1[C@@H]2CC[C@@]2(C)[C@H]1CC[C@]2(C)O,inactive,
CC(C)=CC1C(C(=O)OC(C#N)c2cccc(Oc3ccccc3)c2)C1(C)C (stereo not given),inactive,
C[C@@H]1CC2=CC(=O)CC[C@@H]2[C@H]2CC[C@@]3(C)[C@@H](CC[C@]3(C)O)[C@@H]21,inactive,
Cc1nn(-c2cc(NS(C)(=O)=O)c(Cl)cc2Cl)c(=O)n1C(F)F,inactive,
N#CCCl,inactive,
Oc1cc(Cl)cc(Cl)c1,inactive,
CNC(C)(C)Cc1ccccc1,inactive,
Clc1c(Cl)c(Cl)c(Cl)c(Cl)c1Cl,,-1.49% [at 8.39 µM]
CN(C)CCc1c[nH]c2ccccc12,inactive,

# From PubChem BioAssay (Tox21)
